Screening results (PubChem BioAssay)
D1 potentiator – human D1 dopamine receptor positive modulation; HEK293 TREx D1 cells, calcium flux, dopamine EC20 potentiation; potentiation, % at 10 µM; P21728; AID 504651; actives 0.036% (n = 360,000); in the data active = potentiation above about 30%; also: 0% is about no effect
Target sequence (P21728 whole entry, looked up): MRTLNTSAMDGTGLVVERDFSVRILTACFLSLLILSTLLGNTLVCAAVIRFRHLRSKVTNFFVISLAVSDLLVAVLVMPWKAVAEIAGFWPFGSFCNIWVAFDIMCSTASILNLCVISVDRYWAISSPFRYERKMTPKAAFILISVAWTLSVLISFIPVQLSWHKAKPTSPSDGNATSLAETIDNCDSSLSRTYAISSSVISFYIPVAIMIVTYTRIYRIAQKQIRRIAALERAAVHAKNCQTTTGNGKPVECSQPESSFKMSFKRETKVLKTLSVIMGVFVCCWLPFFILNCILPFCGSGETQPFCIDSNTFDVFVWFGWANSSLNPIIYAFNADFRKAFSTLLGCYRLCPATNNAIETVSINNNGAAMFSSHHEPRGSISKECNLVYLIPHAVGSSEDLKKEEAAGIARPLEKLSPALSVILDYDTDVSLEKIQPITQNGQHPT
D1 agonist – activates the human D1 dopamine receptor; actives 1% (n = 360,000); HEK293 T-REx D1 cells, calcium flux, agonist mode; activation, % at 2 µM; also: 0% is about no effect
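Inducible HEK293 T-REx D1 cells, force-coupled to calcium signalling, were plated at 4000 cells/well with tetracycline and held overnight at 30 C. After no-wash calcium dye loading, compound-evoked calcium rise over 180 s flagged agonists.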
TRHR agonist – TRH receptor (human) agonism. actives 0.18% (n = 360,000). activation, % at 2 µM. P34981. TRHR cells, calcium flux fluo-8, FDSS agonist mode; also: 0% is about no effect
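TRHR-expressing cells loaded with fluo-8 calcium dye; 23 nL library compound pin-transferred, kinetic FDSS fluorescence (Ex 480/Em 530) recorded about 180 s for agonist-induced calcium release, before a 10 nM TRH EC20 addition for potentiator mode.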
D1 antag – human D1 dopamine receptor antagonism; P21728; HEK293 TREx D1 cells, calcium flux, dopamine EC80; active compounds read low; activity change, negative = inhibition, % at 10 µM; actives 3.2% (n = 360,000); in the data active = activity change below about -30%; also: % is scaled to controls: 0 for no effect and ±100 for the full control effect
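Inducible Hek293 Trex D1 cells (tetracycline, overnight, 30 C). Calcium dye 30–90 min RT. Antagonist mode: EC80 dopamine added after 180 s compound read.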
TRHR PAM – allosteric enhancers of human TRH receptor. TRHR cells, fluo-8 calcium fluorescence, EC20 TRH enhancement. enhancement, % at 2 µM. actives 0.66% (n = 360,000). AID 493056; in the data active = enhancement above about 30%; also: 0% is about no effect
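Enhancer read-out: after compound pinning and an initial kinetic agonist-mode read, an EC20 of TRH (10 nM final) was injected and fluo-8 calcium signal (Ex 480/Em 530) followed at 1 s/cycle for 100 cycles in TRHR-expressing cells.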
Starred values were filed as active, the others as inactive; x = no result given; ! = a repeat was not active. Shown are actives, neighbours in structure and some others; about 4.6% of the full set was active somewhere. Rule as the data show it, unless noted: active = activation above about 30%; inactive = the rest.

SMILES	D1 potentiator	D1 agonist	TRHR agonist	D1 antag	TRHR PAM
COc1ccc(C(=O)NC(CO)c2nnc(SCc3ccc(Cl)c(Cl)c3)n2C)cc1 (configuration not stated)	0	0	0	-34*	-4
Cc1n[nH]c(C)c1S(=O)(=O)N1CCCC(C(=O)N2CCN(c3ccc(Cl)cc3)CC2)C1 (configuration not stated)	-7	19	0	-48*	6
COc1cccc(CNC(=O)C2CCC(CNS(=O)(=O)c3ccc(Br)s3)CC2)c1 (configuration not stated)	-1	2	-1	2	0
Cc1ccc2oc(=O)c3cnn(CC(=O)N(C)c4ccc(F)cc4)c3c2c1	2	-2	-1	11	1
CC1CCN(S(=O)(=O)c2ccc3c(c2)N(C)C(=O)CC(=O)N3C)CC1	-4	0	0	-37*!	4
COc1ccccc1-c1nnc(C2CCN(S(=O)(=O)c3ccc([N+](=O)[O-])cc3)CC2)o1	-7	37*	0	-3	-14
CCC(=O)Nc1sc2c(c1C(=O)Nc1ccccc1C)CCC(C)C2 (configuration not stated)	3	9	0	-1	-5
COc1ccc(C(=O)N2CCN(c3ccccn3)CC2)cc1	-3	1	1	3	-7
COc1ccc(/C=N/NC(=O)CCn2cnc3ccccc32)cc1	-4	4	-1	-51*	-3
CCOC(=O)N1CCC(Nc2ncnc3c2cnn3-c2ccc(C)cc2C)CC1	-4	1	0	-31*	30
CC(C)OCCCNC(=O)C(NS(=O)(=O)c1ccc2c(c1)c(=O)n(C)c(=O)n2C)c1ccccc1 (configuration not stated)	-1	0	-1	-44*	19
COc1ccc(N2CC(C(=O)N/N=C/c3cc([N+](=O)[O-])ccc3O)CC2=O)cc1 (configuration not stated)	1	-1	0	-2	39*
Cc1c(CCO)c(=O)[nH]n1C(=O)c1ccc(F)cc1	-9	1	0	-31*	2
CCOC(=O)CSc1nc2c(cnn2-c2ccc(F)cc2)c(=O)[nH]1	5	3	-1	7	1
O=C(Nc1ccccc1)c1nc[nH]c1C(=O)O	2	0	1	7	3
CCCCNS(=O)(=O)c1ccc(S(=O)(=O)N2CCC3(CC2)OCCO3)cc1	-11	17	0	-46*	11
CC1(c2ccc([N+](=O)[O-])cc2)NC(=O)N(CC(=O)c2ccc3c(c2)OCO3)C1=O (configuration not stated)	6	34*	6	-7	-1
NS(=O)(=O)c1cccc(NC(=O)c2cc(=O)c3ccccc3o2)c1	-3	2	1	-4	11
CCOC(=O)C1CCN(S(=O)(=O)Cc2ccccc2)CC1	-3	0	0	11	10
Cc1ccccc1S(=O)(=O)Cc1ccc(C(=O)NCCCN2CCCC2)o1	-6	2	0	3	2
CCN(CC)c1ccc(NC(=O)C(NS(=O)(=O)c2cccs2)C(C)C)c(C)c1 (configuration not stated)	1	0	-1	19	10
CC(=O)c1c(C)[nH]c(C2=NNC(=NC(C)(C)C)SC2)c1C	-8	2	1	-33*	0
Cc1ccc2c(c1)N(C(=O)Nc1cccc3c1CCCC3)CC(C)O2 (configuration not stated)	6	0	1	0	21
Cc1cc(N2CCN(C)CC2)nc2ccc(NC(=O)c3ccc(C(C)(C)C)cc3)cc12	0	20	0	-75*	13
COCc1ccc(CN2CCC(CO)(CC3CCCCO3)CC2)o1 (configuration not stated)	-6	1	1	-40*	8
SMILES	D1 potentiator	D1 agonist	TRHR agonist	D1 antag	TRHR PAM
COc1ccc(OC)c(NC(=O)CN2C(=O)COc3ccc(S(=O)(=O)NC4CCCC4)cc32)c1	-5	-2	0	12	4
Cc1cc(OCC(=O)Nc2nnc(C3CC3)s2)ccc1C(C)C	-1	3	2	0	36*
CCCOc1ccc(C(=O)Nc2sc3c(c2C(=O)OCC)CCCCC3)cc1	-1	-1	0	-31*	5
Cn1cccc1/C=N/n1c(-c2ccco2)n[nH]c1=S	-5	-1	0	19	2
COc1cccc(NC(CNS(=O)(=O)c2ccc(C)cc2)c2ccccc2)c1 (configuration not stated)	-2	2	-1	-7	8
COC(=O)CC(=O)CSc1nc2cc(C(=O)NCC(C)C)ccc2c(=O)n1CCc1ccccc1	-5	2	0	-14	-4
N#Cc1ccc(S(=O)(=O)N2CCN(S(=O)(=O)c3ccc4c(c3)OCCO4)CC2)cc1	-6	0	1	-12	-4
Cc1cccc(CN2C(=O)c3ccccc3S(=O)(=O)c3ccc(C(=O)N4CCN(c5cc(C)ccc5C)CC4)cc32)c1	0	5	0	-22	-5
O=C(NNC(=O)c1cccs1)c1cccnc1	-11	0	0	-54*	2
CCOC(=O)N1CCN(S(=O)(=O)c2ccc(OC)c(OC)c2)CC1	1	0	1	1	-5
CCc1cccc(OCCCN2C(=O)NC(C)(C)C2=O)c1	-4	3	2	-5	-11
CN1CCN(c2ccc(NC(=O)c3ccc(C(F)(F)F)cc3)cn2)CC1	-8	4	1	-41*	-1
CCOc1ccc(S(=O)(=O)NCCC(=O)NCC(c2ccc(F)cc2)N2CCOCC2)cc1 (configuration not stated)	-17	1	0	-78*	2
CCc1c(C)nc2nncn2c1NCc1ccc(Cl)cc1	-3	5	3	-2	-5
COc1ccc(NC(=O)c2ccc(Cl)nc2)cc1S(=O)(=O)N1CCOCC1	0	4	2	-15	-1
CCOc1cc2[nH]c(=O)n(CCC(=O)N3CCN(c4cccc(Cl)c4)CC3)c(=O)c2cc1OCC	-2	0	0	1	-8
COC(=O)c1c(C)oc2ccc(N(C(=O)c3ccncc3)S(=O)(=O)c3c(C)cc(C)cc3C)cc12	2	5	2	19	0
COc1cccc(NC(=O)Nc2cc(Cl)ccc2C)c1	-9	9	2	-34*	9
Cc1nc(SCC(=O)Nc2cc(C)on2)c2c(=O)n(C)c(=O)n(C)c2n1	-16	3	-1	-64*	4
Cc1ccc(N2CC(c3nnc(NC(=O)c4ccco4)s3)CC2=O)cc1C (configuration not stated)	3	0	-1	-4	5
COc1cc(NC(=O)c2cccs2)c(OC)cc1NC(=O)Nc1ccc(F)cc1	-10	2	-1	-45*	0
COc1cc(NC(=O)COCc2cc(-c3ccc4c(c3)OCO4)on2)cc(OC)c1	-1	13	1	-1	-4
